The entries come from a sample that favours hits as a whole.
U2OS ROS induce – ROS inducers in U2OS cancer cells, primary screen, cell-based, H2DCF-DA fluorescence | AID 624156, 2012 | 46,000 tested, 2% active | ROS induction (% of piperlongumine), % at 10 µM | U2OS ROS induction; in the data active = ROS induction above about 79%, passing the limit was not always enough;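 note: 0% = DMSO vehicle median and 100% = reference compound median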
* = called active by the depositor.

What do the screens show for `COc1ccc(OC)c(NC(=O)CSc2nc(-c3ccccc3)nc3c2COC(C)(C)C3)c1`?
U2OS ROS induce: 77*

How did Cc1ccc(-c2ccc(CCC(=O)O)n2-c2cc(C)cc(C)c2)cc1 do in these assays?
U2OS ROS induce: 0

How did CC(C)c1ccc(S(=O)(=O)N2CCOCC2)cc1 do in these assays?
U2OS ROS induce: -1

What do the screens show for `O=C(c1ccc(Cl)cc1)N1CCN(c2ccc([N+](=O)[O-])c(NCc3ccccn3)c2)CC1`?
U2OS ROS induce: 5

How did C[C@H]1CN([C@@H](C)CO)C(=O)c2cc(NC(=O)Cc3ccccc3)ccc2O[C@H]1CN(C)S(=O)(=O)c1ccccc1 do in these assays?
U2OS ROS induce: 1

What do the screens show for `C[C@H](CO)N1C[C@H](C)[C@H](CN(C)Cc2ccccc2)Oc2ccc(NS(=O)(=O)c3cn(C)cn3)cc2CC1=O`?
U2OS ROS induce: -1

What do the screens show for `NC(=O)c1c(NC(=O)c2cnn3c(C(F)(F)F)cc(-c4cccs4)nc23)sc2c1CCCC2`?
U2OS ROS induce: -18

How did O=C(Cc1ccccc1)Nc1c2c(nn1-c1ccc(Cl)cc1)CSC2 do in these assays?
U2OS ROS induce: 3

Results for C[C@@H]1CN([C@H](C)CO)C(=O)c2cccc(NC(=O)Nc3ccc(C(F)(F)F)cc3)c2O[C@@H]1CN(C)C(=O)Nc1ccc2c(c1)OCO2 ?
U2OS ROS induce: 94*

What do the screens show for `C[C@H](CO)N1C[C@H](C)[C@@H](CN(C)C(=O)Nc2ccc3c(c2)OCO3)Oc2ccc(NC(=O)Nc3cccc4ccccc34)cc2C1=O`?
U2OS ROS induce: -9

What do the screens show for `O=C(c1cnn2c(C(F)(F)F)cc(-c3ccccc3)nc12)N1CCCC1`?
U2OS ROS induce: 6

What do the screens show for `CC1C2CC(C(S(=O)(=O)N3CCOCC3)C2=O)C1(C)C` (stereo unspecified)?
U2OS ROS induce: 115*

How did C[C@@H]1CN([C@H](C)CO)C(=O)Cc2cc(NS(=O)(=O)c3ccccc3)ccc2O[C@@H]1CN(C)Cc1ccc(Oc2ccccc2)cc1 do in these assays?
U2OS ROS induce: 63

Results for CS(=O)(=O)N(CC(=O)Nc1c(F)cccc1F)c1cccc(Cl)c1Cl ?
U2OS ROS induce: 6

How did C[C@H]1CN([C@@H](C)CO)C(=O)c2cc(NC(=O)Nc3cccc4ccccc34)ccc2O[C@H]1CN(C)Cc1ccc2c(c1)OCO2 do in these assays?
U2OS ROS induce: 6

What do the screens show for `COCCOC(=O)N1C(=O)[C@@]2(c3ccccc31)[C@H](c1ccc(OCCO)cc1)N1[C@H](c3ccccc3)[C@H](c3ccccc3)OC(=O)[C@H]1[C@@H]2C(=O)NC[C@H](O)c1ccccc1`?
U2OS ROS induce: 189*

What do the screens show for `CCOc1ccccc1NC(=O)Cn1cnc2ccccc2c1=O`?
U2OS ROS induce: 69

What do the screens show for `COc1ccc(NC(=O)N(C)C[C@@H]2Oc3ccc(NS(=O)(=O)c4c(C)noc4C)cc3C(=O)N([C@H](C)CO)C[C@@H]2C)cc1`?
U2OS ROS induce: -2

Results for Cc1noc(C)c1NC(=O)Nc1cccc2c1O[C@H](CN(C)Cc1ccc(Oc3ccccc3)cc1)[C@H](C)CN([C@@H](C)CO)C2=O ?
U2OS ROS induce: -4

How did C[C@@H]1CCCCO[C@@H](CN(C)Cc2ccc(Cl)c(Cl)c2)[C@@H](C)CN([C@H](C)CO)C(=O)c2cc(NC(=O)C3CCCCC3)ccc2O1 do in these assays?
U2OS ROS induce: 38

What do the screens show for `C=C1C(=O)O[C@@H]2C[C@H](C)[C@@H]3CC(=O)C(C)=C3C[C@H]12`?
U2OS ROS induce: 93*

Results for Cc1ccc(S(=O)(=O)Nc2ccc3c(c2)C(=O)N([C@H](C)CO)C[C@H](C)[C@@H](CN(C)S(=O)(=O)c2c(C)noc2C)OCCCC[C@@H](C)O3)cc1 ?
U2OS ROS induce: 12

What do the screens show for `Cc1ccc(S(=O)(=O)N(C)CC(=O)Nc2ccc(Cl)cc2C(F)(F)F)cc1`?
U2OS ROS induce: 22

How did C[C@@H]1CN([C@@H](C)CO)C(=O)c2cccc(NS(=O)(=O)c3ccccc3)c2O[C@@H]1CN(C)C(=O)Nc1ccc2c(c1)OCO2 do in these assays?
U2OS ROS induce: -10

Results for COC(=O)c1ccc(NC(=O)C(C)N(c2ccc(Cl)cc2)S(C)(=O)=O)cc1 (stereo unspecified) ?
U2OS ROS induce: 4

What do the screens show for `O=C(CSc1nnnn1-c1ccccc1)Nc1cccc2nsnc12`?
U2OS ROS induce: -7

How did CC(C)NC(=O)N(C)C[C@@H]1Oc2c(NC(=O)Nc3ccc4c(c3)OCO4)cccc2C(=O)N([C@H](C)CO)C[C@@H]1C do in these assays?
U2OS ROS induce: 17

What do the screens show for `CCC(Sc1nnnn1-c1ccccc1)C(=O)N1c2ccccc2Sc2ccccc21` (stereo unspecified)?
U2OS ROS induce: -2

What do the screens show for `C[C@@H]1CN([C@H](C)CO)C(=O)c2cccc(NS(=O)(=O)c3cn(C)cn3)c2O[C@H]1CN(C)Cc1ccc(Cl)c(Cl)c1`?
U2OS ROS induce: -9

Results for Cc1noc(C)c1S(=O)(=O)Nc1ccc2c(c1)C(=O)N([C@H](C)CO)C[C@H](C)[C@@H](CN(C)Cc1ccc(Cl)c(Cl)c1)O2 ?
U2OS ROS induce: 72

Results for Cc1ccc(N2CC(C(=O)Nc3ccc(S(=O)(=O)NCC4CCCO4)cc3)CC2=O)cc1 (stereo unspecified) ?
U2OS ROS induce: 38

How did COc1ccc(-c2cc(C)nc(SCC(=O)c3cccc([N+](=O)[O-])c3)n2)cc1 do in these assays?
U2OS ROS induce: 92*

How did Cc1noc(C)c1NC(=O)N(C)C[C@@H]1Oc2c(NC(=O)Nc3ccc4c(c3)OCO4)cccc2C(=O)N([C@H](C)CO)C[C@@H]1C do in these assays?
U2OS ROS induce: -5

Screening results as filed in PubChem.
